# Screens as filed in PubChem BioAssay.
# CD40 NFkB inh: inhibitors of CD40-induced NF-kB signaling, primary screen, BL2 cells, luciferase reporter, single point. inhibition, % at 10 µM. AID 1053188, 2014. hit rate 0.94% among 83,000. CD40L-induced, 4 h;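 active = mean inhibition of at least 50% with a set share of replicates also reaching that level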
# Hits are given with their value; - = inactive; + = active, no number; [ ] = another dose, or the depositor's remark. Many of the other results were omitted from the sample, so hits are more common in it than they were.
SMILES,CD40 NFkB inh
CCOc1ccc(-n2ccnc(SCC(=O)NCCc3ccccc3)c2=O)cc1,-
CCN(C[C@H]1[C@H](c2ccccc2)[C@H](CO)N1C(=O)COC)S(C)(=O)=O,-
Cn1c(=O)c(C(=O)c2ccccc2)c(O)c2ccccc21,-
COc1cccc(-c2ccc3c(c2)[C@H]2[C@H](CCN2C(=O)Cc2ccncc2)[C@H](CO)N3C)c1,-
N#C[C@H]1[C@H](c2ccccc2)[C@@H](CO)N1S(=O)(=O)c1ccc(-c2ccccc2)cc1,-
COc1ccccc1CCNC(=O)CNC(=O)Cc1cccc2ccccc12,-
COc1ccc2c3c([nH]c2c1)[C@@H](CO)N(C(=O)C1CCOCC1)CC31CN(C(=O)NC(C)C)C1,-
Cc1onc(-c2ccccc2)c1-c1nc2ccccc2c(=O)o1,56.1
CC(C)[C@@H](C)NC(=O)N(C)C[C@H]1OCc2ccccc2-c2c(n(C)c3ccccc23)C(=O)N([C@H](C)CO)C[C@@H]1C,-
CC(=O)N(c1ccccc1)C1CC(C)N(C(=O)c2ccccc2)c2ccccc21 (stereo not given),-
COc1ccc(S(=O)(=O)Nc2ccc3c(c2)C(=O)N([C@@H](C)CO)C[C@H](C)[C@@H](CN(C)Cc2ccc(C(F)(F)F)cc2)OCCCC[C@@H](C)O3)cc1,76.2[25 µM]
Cc1cc(-c2nc3ccccc3o2)c2ccccc2n1,-
CC(=NNC(=S)N1CC2CCC(CC2)C1)c1cnccn1,-
O=C(Nc1nc2c(s1)CCCC2)c1cccnc1,-
CCOC(=O)Cc1csc(SCC(=O)NC2CCCC2)n1,-
CCCC(=O)Nc1cc(-c2nn(C)c(=O)c3ccccc23)ccc1N1CCCCC1,-
CC1=C(SCCO)C(=O)c2ccccc2C1=O,91.2[25 µM]
O=C(O)c1cccnc1SCCc1ccccc1,-
Cc1sc2ncnc(SCc3ccco3)c2c1C,-
O=C(c1cccc(F)c1)N1CC2(C1)[C@H](c1ccccc1)[C@@H](CO)N2C(=O)C1CCCCC1,-
O=C(Nc1ccc(N2CCOCC2)cc1)c1cnccn1,81.3
N=C(N)c1ccc(OCCCCCOc2ccc(C(=N)N)cc2)cc1,62.2
CCN(CC(=O)NC(C)C)C(=O)[C@H](C)NC(=O)c1ccc(Br)cc1,-
c1ccc(CCSc2nccn2-c2ccccc2)cc1,+
C[C@@H]1COCc2cnnn2CC[C@@H](Cc2ccccc2)C(=O)N1,-
SMILES,CD40 NFkB inh
O=C(Nc1ccccc1Cl)N1[C@@H]2CNc3ccccc3[C@@H]2[C@@H]1CO,-
CCC(=O)Nc1cc(-c2nn(C)c(=O)c3ccccc23)ccc1N1CCCCC1,48.4
COc1ccc(CN(C)C[C@H]2OCCCC[C@H](C)Oc3ccc(NS(=O)(=O)c4ccc(Cl)cc4)cc3C(=O)N([C@H](C)CO)C[C@H]2C)cc1,62.5
Cn1cnc([N+](=O)[O-])c1Sc1nnc(-c2ccccc2)c(-c2ccccc2)n1,-
Cc1ccc(C=C2C=C(c3ccccc3)OC2=O)cc1,-
CC(O)C(NS(=O)(=O)c1ccc2ccccc2c1)C(=O)OCC(=O)Nc1ccccc1OC(F)F (stereo not given),-
O=C(Nc1ccc(S(=O)(=O)N2CCCC2)cc1)c1cnccn1,-
O=S1(=O)CCN(Cc2cccnc2)CC1,-
O=S(=O)(/N=S1\CC=CCN1S(=O)(=O)c1ccccc1)c1ccccc1 (stereo not given),-
CC1CC(Nc2ccccc2)c2ccccc2N1C(=O)c1cccnc1 (stereo not given),-
Cc1cccc(-c2ccc([C@H]3[C@@H](CO)N4CCCCN(S(=O)(=O)c5ccccc5F)C[C@@H]34)cc2)c1,-
CC(=O)N(C)C[C@H]1Oc2c(N)cccc2C(=O)N(C)C[C@H]1C,-
O=c1c2ccccc2c2ccccc2c(=O)n1Nc1ccccc1,-
CC(C)(O)C#Cc1ccc([C@@H]2[C@@H](CO)N3CCCCN(C(=O)c4ccncc4)C[C@@H]23)cc1,-
O=S1(=O)N=C(SCCO)c2ccccc21,-
COc1ccc(S(=O)(=O)Nc2ccc3c(c2)C(=O)N([C@@H](C)CO)C[C@H](C)[C@H](CN(C)Cc2ccc(C(F)(F)F)cc2)OCCCC[C@H](C)O3)cc1,58.7[25 µM]
COC(=O)c1ccc(N)cc1O,-
C[C@H](CO)N1C[C@H](C)[C@H](CN(C)CC2CCCCC2)OCCCC[C@H](C)Oc2ccc(NC(=O)Nc3ccc(C(F)(F)F)cc3)cc2C1=O,76.1[25 µM]
Cc1ccc(S(=O)(=O)N(C)C)cc1NC(=O)C(C)OC(=O)c1cc[n+]([O-])cc1 (stereo not given),-
COc1ccc(S(=O)(=O)Nc2ccc3c(c2)C(=O)N([C@H](C)CO)C[C@@H](C)[C@H](CN(C)C(=O)Nc2ccc(C(F)(F)F)cc2)OCCCC[C@@H](C)O3)cc1,-
COc1ccccc1S(=O)(=O)N1CC[C@@H]2[C@H](CO)Nc3ccc(Br)cc3[C@@H]21,-
Cc1ccc(-n2ccnc(SCC(=O)NC3CCCC3)c2=O)cc1Cl,-
O=C(NC[C@H]1N[C@H](CO)[C@@H]1c1ccc(C2=CCCC2)cc1)C1CCCCC1,-
O=C(O)C[C@H]1C[C@@H]2c3cc(NC(=O)Nc4ccc(C(F)(F)F)cc4)ccc3O[C@@H]2[C@H](CO)O1,-
